Measured values published in PubChem BioAssay (NCI).
Values joined by “and” are separate entries in the source; they are usually repeats but may differ in a detail not shown here. Identical values can stand only once. About 83,000 compounds went through this panel and 20% of them were active in at least one assay; those are over-represented in the sample as a whole.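 Step 1: grow cells in 96-well plates. Step 2: add test compound at a single concentration. Step 3: incubate 48 h. Step 4: record percent growth.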 A number with no mark means an inactive call. Active and inactive are the calls of the source. The calls were made as follows: active = growth percent below 10; inactive = the rest.

The molecules below were run on MDA-MB-468 breast (assay: NCI-60 one-dose screen, 48 h (100 = growth as untreated, 0 = no growth, -100 = all killed)). Conditions: 10 µM unless noted.

SMILES | growth
Cc1cnc(SCc2ccc(Cl)cc2Cl)nc1Nc1ccc(Cl)c(Cl)c1 | 101%
O=C(Nc1ccc(Cl)cc1)Nc1nc2ccc(OC(F)(F)F)cc2o1 | 89%
Cc1cc(NCc2cc(Nc3ccnc4cc(Cl)ccc34)ccc2F)nc(N2CCSCC2)n1 | -17.3% (active)
Cc1ccccc1N1C(c2ccccc2)=NNC12C=CC(=O)c1c(O)cccc12 (stereo not given) | 88%
CC[C@H]1OC(=O)[C@H](C)[C@@H](O[C@H]2C[C@@](C)(OC)[C@@H](O)[C@H](C)O2)[C@H](C)[C@@H](O[C@@H]2O[C@H](C)C[C@H](N(C)C)[C@H]2O)[C@](C)(OC)C/C(C)=C2/O[C@@]1(C)C=C2C | -73.7% (active)
COc1ccc(-c2nc3ccc(-c4nc5ccc(N6CCN(C)CC6)cc5[nH]4)cc3[nH]2)cc1OC | -30.1% (active)
N=C1S/C(=C/c2ccc(-c3ccc4c(c3)C(=O)NC4=O)o2)C(=O)N1c1ccc(Br)cc1 | 51.6%
Nc1nc(-c2cc3c(cc2Cl)NC(=O)/C3=C/c2ccc(Cl)cc2)cs1 | -14% (active)
O=C(/C=C/c1ccc(F)cc1)Nc1cccc2cccnc12 | -19.1% (active)
CN(C)CC(O)c1ccc2cc(Br)c3ccccc3c2c1 (stereo not given) | -0.132% (active)
O=C(CCCOc1ccc(Br)cc1)Nc1ncc(Cc2ccc(F)cc2)s1 | 57%
CC(Nc1c(C#N)cnc2ccc(-c3cncc(-c4n[nH]c(=O)o4)c3)cc12)c1ccccc1 (stereo not given) | -41.7% (active)
COc1ccc(/C=C2/CN(C(=O)c3ccccc3F)C/C(=C\c3ccc(OC)cc3)C2=O)cc1 | 1.01% (active)
O=C1Cc2ccccc2C(=O)O1 | 112%
NC1=Nc2ccccc2N(O)N1 | 102%
O=S(=O)(NCCCNc1cc(-c2cn(-c3ccccc3)nc2-c2cccc(O)c2)ccn1)c1ccc(C(F)(F)F)cc1 | 3.04% (active)
CCOC(=O)c1nn(CC(O)c2ccccc2)c(NC(=O)Nc2cccc(F)c2)c1C (stereo not given) | 94.6%
CCOC(=O)c1cc(C(=O)c2ccc(OC)cc2)n2ccc(/C=C/c3cc[n+](CC(=O)c4ccc(OC)cc4)cc3)cc12 | -38.2% (active)
Cc1ccccc1-c1nc(C(Cl)Cl)nc2cc(-c3ccccc3)nn12 | 52.7%
Cc1ccc(S(=O)(=O)OC[C@@]2(C)CC[C@]3(C)CC[C@]4(C)C(=C3C2)C=C[C@@H]2[C@@]3(C)CCCNC(C)(C)[C@@H]3CC[C@]24C)cc1 | -88.5% (active)
NC1CCC(C(=O)O)CC1 (stereo not given) | 99.8% and 107%
Cc1cc2cccnc2c2ncccc12 | -20.5% (active)
Nc1nc(Nc2ccccc2SSc2ccccc2Nc2nc(N)nc(-c3cccs3)n2)nc(-c2ccsc2)n1 | 115%
CCN1C2=C(SC(=S)C1=C1SC(C(=O)OC)=C(C(=O)OC)S1)SC(=Nc1ccc(OC)cc1)C2=O | -78% (active)
C/C(Cc1ccc(Cl)cc1)=C(\c1ccc(OCCN2CCCCCC2)cc1)c1ccc(OC(=O)C2CCCCC2)cc1 | 52.2%
